Screening results from PubChem.
Most compounds without a hit are left out; they make up all but 19% or so of the library.
HT1080NT lethal = kills 2HG-producing HT-1080-NT fibrosarcoma cells; HT-1080-NT fibrosarcoma viability, CellTiter-Glo ATP luminescence, 48 h; Potency, µM (titrated, usually from 46.1 µM), without a hit: at the top dose activity, negative = less viability, actives largely listed as cytotoxic; actives 1.6% (n = 360,000); AID 686970;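 note: NT is the 2HG producing partner of a matched IDH1 knockdown line; potency is the fitted concentration of half-maximal effect; 0% = DMSO-treated cells and -100% = media-only wells without cells; nearly all actives have a fitted effect of over 55% in size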
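Luminescent CellTiter-Glo readout after 48 hours of compound exposure at 37 degrees C defined viability of HT-1080-NT cells. Activity was normalized to DMSO wells and cell-free media wells; concentration-response curves were fitted and assigned curve classes.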
HT1080 IDH1KD tx = kills HT-1080 cells with IDH1 knockdown | HT-1080 IDH1 knockdown viability, ATP luminescence, 48 h | Potency, µM (titrated, usually from 46.1 µM), without a hit: top-dose activity, negative = toxicity, actives largely listed as cytotoxic | actives 2% (n = 360,000) | AID 686971;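 note: potency is the fitted concentration of half-maximal effect; 0% = DMSO wells and -100% = cell-free medium wells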
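Using the IDH1-knockdown HT-1080 line run in the same batch and compound series as the NT line, viability after 48 h at 37 °C was determined by CellTiter-Glo luminescence and expressed as % activity.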
IL1B secr inh = blocks inflammasome-driven IL-1 beta release | THP-1 LPS/ATP IL-1B secretion, AlphaLISA, 16 h; hits give low values | activity change, % at 57.5 µM | actives 4.7% (n = 360,000) | AID 743279; in the data active = activity change below about -50%; inconclusive = mostly about -30% to -49%
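Secreted IL-1B measured by AlphaLISA bead assay after 16 h compound exposure of THP-1 cells; compounds (final up to 57.5 uM) added 1 h before LPS (250 ng/mL) and ATP (1.25 mM) stimulation; lower signal means less secretion.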
ELG1 DNA repair = inhibitors of ELG1-dependent DNA repair in HEK293T cells | AID 504467 | HEK293T ELG1-luciferase reporter, luminescence, 16 h; DNA damage induced by 5-fluorouridine | Potency, µM (series often up to 46.1 µM), without a hit: at the top dose activity change, negative = inhibition, most hits filed as inhibitors | actives 2.3% (n = 330,000); note: potency is the fitted concentration of half-maximal effect; nearly all actives have a fitted effect of over 55% in size
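Cells (2,000 per well) received 5-fluorouridine plus test compound or DMSO and were incubated 16 hr at 37 °C, 5% CO2. Luciferase activity was read by luminescence 30 min after ONE-Glo addition; signal suppression marked inhibition of damage-induced ELG1 function.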
TDP1 cell CPT = growth inhibition of DT40 Tdp1-/-;hTDP1 cells with camptothecin (screen for TDP1 inhibitors). chicken DT40 Tdp1-/-;hTDP1 cells + 20 nM CPT, ATP luminescence, 48 h. Potency, µM (highest dose often 46.2 µM), inactives show at the top dose activity change, negative = growth inhibition, most hits filed as inhibitors. actives 12% (n = 420,000); note: potency is the fitted concentration of half-maximal effect; nearly all actives have a fitted effect of over 55% in size
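Chicken DT40 Tdp1-/- cells complemented with human TDP1, 400 cells/well, exposed to compounds plus 20 nM camptothecin for at least 48 h at 37 C; viability read as ATP content by CellTiter-Glo luminescence.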
DT40 TDP1 no CPT = qHTS for Inhibitors of human tyrosyl-DNA phosphodiesterase 1 (TDP1): qHTS in cells in absence of CPT | DT40 Tdp1-/- hTDP1 cells, no CPT, ATP luminescence, 48 h | Potency, µM (highest dose often 46.2 µM), without a hit: top-dose activity change, negative = growth inhibition, most hits filed as inhibitors | actives 15% (n = 420,000) | AID 686978, 2013; note: potency is the fitted concentration of half-maximal effect; nearly all actives have a fitted effect of over 55% in size
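Chicken DT40 Tdp1-/- cells complemented with human TDP1, screened without camptothecin (DMSO vehicle only), 400 cells/well. Compounds pin-transferred, cells incubated at 37 °C for at least 48 hr. Growth read as ATP-dependent luminescence (CellTiter-Glo, 30 min at RT).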
Starred values were filed as active, the others as inactive; ? = inconclusive; . = no result shown; [ ] = another dose, or the depositor's remark. Unless noted, calls come from the whole dose curve; as a rule, active = well fitted curve in the direction sought with a large enough effect; inconclusive = small, poorly fitted or top-dose-only effect, or another doubt; inactive = no such curve, though single readings can be large; an effect the other way counts as inactive or inconclusive. Unless noted, % is set by controls: 0 for no effect and ±100 for the full control effect.

SMILES | HT1080NT lethal | HT1080 IDH1KD tx | IL1B secr inh | ELG1 DNA repair | TDP1 cell CPT | DT40 TDP1 no CPT
CCCN1CCN(C(=O)c2cc3c(s2)-c2ccccc2S(=O)(=O)C3)CC1 | . | . | . | 10% | . | .
O=S1(=O)C=C(Sc2nnc(-c3ccccc3)o2)c2ccccc21 | 2.8µM* | 1.3µM* | -102* | 16µM* | 0.52µM* | 0.58µM*
CCN(C[C@H]1N[C@@](Cc2ccccc2)(C(=O)OC)[C@H]2C(=O)N(Cc3ccccc3)C(=O)[C@@H]12)C(C)=O | 20% | 10% | -86* | -2% | 8% | -16%
Cc1ccc([C@H]2N[C@]3(CCCN(Cc4ccccc4)C3=O)[C@H]3C(=O)N(C)C(=O)[C@@H]23)cc1 | 1% | 2% | -4 | . | -17% | ?
Cc1ccc(-c2nnc(Nc3ccc(S(N)(=O)=O)cc3)c3ccccc23)cc1S(=O)(=O)N1CCOCC1 | . | . | . | . | 16µM* | ?
O=C(NCC(c1ccco1)N1CCc2ccccc2C1)C(=O)Nc1ccc(F)cc1F (centres undefined) | -3% | -13% | -2 | -18% | 18µM* | 21µM*
Cn1c(SCc2ccccc2C#N)nc2ccccc2c1=O | 0% | -22% | 0 | 4% | -21% | ?
O=C(Nc1ccc2ccccc2c1)c1nc(S(=O)(=O)Cc2ccccc2F)ncc1Cl | . | . | . | . | 0.71µM* | 1.3µM*
O=c1c2c(nc3c(-c4cccc5ccccc45)c[nH]n13)CCC2 | -8% | -4% | 10 | 0% | 25µM* | ?
Cc1ccc(N=Nc2c(O)n(CN3CCOCC3)c3ccccc23)cc1 | -27% | -26% | -16 | ? | -9% | ?
COc1ccccc1-c1noc(CCC(=O)Nc2cccnc2)n1 | 0% | -2% | 30 | . | -28% | ?
CCCCC[C@@H](C)N1C[C@@H](COCc2ccccc2)Oc2cc(N3CC[C@@H](N(C)C)C3)ccc2S1(=O)=O | 21µM* | 18µM* | -89* | . | 21µM* | 23µM*
COc1ccc(Cl)cc1C(=O)NCCS(=O)(=O)N1CCN(c2ccccc2F)CC1 | -10% | -3% | -14 | ? | ? | ?
Cc1cc(Nc2ccccc2)nc(-c2ccccc2O)n1 | ? | 4%[9.24 µM] | -17 | 8% | 16µM* | ?
O=S(=O)(c1ccc(Cl)cc1)N1CCN(CCc2ccncc2)CC1 | 19% | -1% | 5 | -2% | ? | ?
Cc1nc(N2CCN(C(=O)c3ccco3)CC2)c2oc3ccccc3c2n1 | ? | ? | ? | ? | 15µM* | 21µM*
CC1CCCN(CCCN2C(=O)C3C(C(=O)Nc4cccc(Cl)c4)C4C=CC3(O4)C2C(=O)NC2CCCCC2)C1 (centres undefined) | -23% | -27% | -5 | 0% | 1% | -29%
C[C@H](CO)N1C[C@H](C)[C@@H](CN(C)S(=O)(=O)c2cn(C)cn2)Oc2c(NS(=O)(=O)c3cccs3)cccc2C1=O | 0% | 1% | 27 | 14% | -2% | -1%
CCCc1cc(=O)oc2cc(OCC(=O)NCCCN3CCOCC3)ccc12 | 2% | 12% | 18 | 30% | 18% | -2%
Cc1nc2ccccc2c(=O)n1-c1ccc(NC(=O)c2ccccc2[N+](=O)[O-])cc1 | . | . | . | . | ? | 23µM*
CN(C)CCCn1c2c(c(SCC(=O)Nc3ccc4c(c3)OCCO4)nc1=O)CCC2 | -6% | -9% | 0 | 1% | -24% | ?
CCc1ccc(Nc2n[n+](-c3ccccc3)c(-c3cc(OC)c(OC)cc3Br)s2)cc1 | -16% | -7% | -18 | -12% | 16µM* | ?
Cc1cc(=O)n2nc(N3CCC(C(=O)NCCCOC(C)C)CC3)sc2n1 | . | . | . | . | -27% | -6%
CC(C)[C@H](NC(=O)N1CC(=O)Nc2ccccc21)C(=O)N[C@H](Cc1ccccc1)C(=O)O | 8% | 11% | 9 | 1% | 1% | -6%
N#Cc1c(NCc2ccccc2)ccnc1NCc1cccnc1 | -4% | -26% | ? | -8% | 23µM* | 8.2µM*
SMILES | HT1080NT lethal | HT1080 IDH1KD tx | IL1B secr inh | ELG1 DNA repair | TDP1 cell CPT | DT40 TDP1 no CPT
Cc1cccc(CCNC(=O)c2nn(C)c3c2CSc2ccccc2-3)c1 | . | . | . | . | -26% | ?
CCCCOC(=O)c1ccc(NC(=O)c2ccccc2OC)cc1 | -2% | -21% | 0 | ? | 21µM* | ?
O=C(CNC(=O)OCc1ccccc1)NC(Cc1cnc[nH]1)C(=O)O (centres undefined) | 5% | 23% | 0 | . | ? | 16µM*
Cc1nc2ccn(Cc3ccccc3)c(=O)c2cc1C(=O)N1CCN(c2ccc(F)cc2)CC1 | -13% | -5% | -14 | 6.5µM* | ? | ?
CCOc1ccc(N(C)S(=O)(=O)c2ccc(C)c(C(=O)N3CCN(Cc4ccc5c(c4)OCO5)CC3)c2)cc1 | -5% | -14% | -89* | 16µM* | ? | ?
CCOC(=O)/C(C#N)=C\c1ccc(CC)s1 | -2% | -18% | -18 | ? | -2% | -10%
Cc1ccnc(OC(C(=O)O)C(OCc2ccccc2)(c2ccc(F)cc2)c2ccc(F)cc2)n1 (centres undefined) | -19% | -16% | 17 | 23% | -10% | -9%
Cc1cc(NS(=O)(=O)c2ccc(NC(=O)CCCOc3ccccc3C)cc2)no1 | 4% | 6% | 10 | 1% | -23% | 3%
COc1ccc(-c2cc(-c3ccccc3)c(C#N)c(SCC(O)CS(=O)(=O)Cc3ccc(Cl)cc3)n2)cc1 (centres undefined) | . | . | . | . | -24% | ?
CCOn1c(=O)c(-c2ccc(Br)cc2)[n+]([O-])c2ccccc21 | 10% | 19% | 0 | 2% | 5% | 0%
c1ccc(CNCCCn2cnc3c(OCc4ccccc4)ncnc32)cc1 | -2% | -11% | -12 | . | 29µM* | 23µM*
Cc1cc(C)n2nc(C(=O)NCc3cccc(C(F)(F)F)c3)nc2n1 | -17% | -13% | 24 | -2% | -1% | 0%
CCC(CC)c1nn2c(=O)cc(COc3ccc(NC(=O)c4cccc(C)c4)cc3)nc2s1 | . | . | . | . | 1% | ?
COC(=O)N1CCC2(CCCN(C(=O)Nc3ccccc3)C2)CC1 | . | . | . | . | 3% | 5%
